The values below come from PubChem BioAssay (Tox21).

Test [1] in a line: qHTS assay to identify small molecule agonists of the hypoxia (HIF-1) signaling pathway - cell viability counter screen (AID 1224844; calls by dose curve; note: nearly all actives have a fitted effect of over 50% in size). In outline:
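HRE-bla ME-180 cells in medium with 0.5% dialyzed FBS were preincubated 5 hrs at 37C, exposed to compounds for 17 hrs, then viability was read as CellTiter-Glo luminescence after 30 min at room temperature, in the reporter wells.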

A short description of test [2]: qHTS assay to identify small molecule agonists of H2AX (AID 1224845; active = well fitted activation curve with a large enough effect in the signal ratio in the repeat runs, not every such curve was filed as active; the % refers to the signal ratio). In outline: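 Wild-type CHO-K1 cells plated overnight, then exposed 3 hr at 37C to compounds at 15 concentrations (0.76% DMSO). Lysed, then HTRF anti-pH2AX(S139)-cryptate/anti-H2AX-d2 detection after 24 hr at room temperature; emissions 665 and 620 nm.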
Test [3] is described as follows: qHTS assay to identify small molecule agonists of the hypoxia (HIF-1) signaling pathway (AID 1224846; active = well fitted activation curve with a large enough effect in the signal ratio in the repeat runs, not every such curve was filed as active; the % refers to the signal ratio). In outline:
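HRE-bla ME-180 cells (beta-lactamase reporter under hypoxia response element) were plated at 2,000 cells/well in medium with 0.5% dialyzed FBS, rested 5 hrs, then given compounds in DMSO for 17 hrs at 37C, 5% CO2. Reporter induction was read with CCF4-AM FRET substrate.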

Test [4] can be described thus: qHTS assay to identify small molecule agonists of H2AX - cell viability counter screen (AID 1224847; calls by dose curve; note: top concentration of the series differs between compounds; nearly all actives have a fitted effect of over 30% in size). The procedure, abridged: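 After overnight plating of 1000 CHO-K1 cells per well, a 15-concentration compound series was applied for 3 hr at 37C. Luminescence from CellTiter-Glo, read following 30 min at room temperature, reflected cell viability.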
A short description of test [5]: qHTS assay to identify small molecule antagonists of the estrogen related receptor (ERR) signaling pathway from Tox21 library (AID 1224848). Note: nearly all actives have a fitted effect of over 50% in size. Note: potency is the fitted concentration of half-maximal effect. The procedure, abridged: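 Cells: ERR line, 2,000/well; 6 h preincubation 37 C/5% CO2. Cpd in DMSO via pin tool; 18 h, 37 C. ONE-Glo, 30 min RT, luminescence.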
Test [6] is described as follows: qHTS assay to identify small molecule agonists of the estrogen related receptor (ERR) signaling pathway from Tox21 library (AID 1224849; calls by dose curve; note: nearly all actives have a fitted effect of over 15% in size). The following applies: ERR reporter cell line, ONE-Glo luciferase, 18 h; at 92.4 µM (top of the series). In outline:
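ERR reporter cell line (NTP) seeded, rested 6 h at 37 C/5% CO2, then pinned with Tox21 compounds in DMSO. After 18 h at 37 C, ONE-Glo luciferase luminescence was read following 30 min at room temperature.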

The nature of test [7]: qHTS RealTime-Glo MT Cell Viability Assay in HepG2 cells - 24 hour (AID 1224867). Note: nearly all actives have a fitted effect of over 50% in size. The procedure, abridged: (§1)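 Cells + NanoLuc/prosubstrate dispensed (600 cells/well) → 5 h at 37 C/5% CO2 → compounds in DMSO transferred → 40 h incubation at 37 C, luminescence read at 0, 8, 16, 24, 32, 40 h.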
The nature of test [8]: qHTS RealTime-Glo MT Cell Viability Assay in HEK293 cells - 32 hour (AID 1224868). Note: nearly all actives have a fitted effect of over 50% in size. Note: potency is the fitted concentration of half-maximal effect. In outline: (§2)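 Tox21 10K qHTS, HEK293, 600 cells/well, RealTime-Glo reagent co-dispensed with cells; 5 h preincubation, compound by pintool, 37 C, luminescence at 0–40 h.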
A short description of test [9]: A CellTox Green Cytotoxicity Assay to monitor cytotoxicity in HEK293 cells - 0 hour (AID 1224869). Note: nearly all actives have a fitted effect of over 50% in size. In outline:
(§3)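 HEK293 cells premixed with CellTox Green dye were seeded at 600 cells/well and left 5 h at 37 C/5% CO2 before pin transfer of 23 nL compound in DMSO. Fluorescence from dye bound to dead-cell DNA was read during 40 h treatment.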

A short description of test [10]: qHTS RealTime-Glo MT Cell Viability Assay in HepG2 cells - 40 hour (AID 1224870). Note: nearly all actives have a fitted effect of over 50% in size. In outline:
(§4)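 HepG2 cells mixed with RealTime-Glo MT reagents (NanoLuc plus cell-permeant prosubstrate) were seeded at 600 cells/well, incubated 5 h at 37 C/5% CO2, then pinned with compounds in DMSO; nonlytic luminescence tracked viability during 40 h treatment.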

Test [11] is described as follows: A CellTox Green Cytotoxicity Assay to monitor cytotoxicity in HEK293 cells - 40 hour (AID 1224871). Note: nearly all actives have a fitted effect of over 45% in size. Note: potency is the fitted concentration of half-maximal effect. The procedure, abridged: as §3
Test [12] in a line: qHTS RealTime-Glo MT Cell Viability Assay in HEK293 cells - 16 hour (AID 1224872). In outline:
as §2

The nature of test [13]: qHTS RealTime-Glo MT Cell Viability Assay in HepG2 cells - 8 hour (AID 1224873). Note: nearly all actives have a fitted effect of over 55% in size. The procedure, abridged:
as §4

A short description of test [14]: qHTS RealTime-Glo MT Cell Viability Assay in HEK293 cells - 40 hour (AID 1224874). Note: nearly all actives have a fitted effect of over 50% in size. Note: potency is the fitted concentration of half-maximal effect. The following applies: RealTime-Glo luminescence; max response: stronger effect = lower value. The procedure, abridged:
(§5)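 HEK293 cells mixed with RealTime-Glo reagents (NanoLuc plus cell-permeant prosubstrate) at 600 cells/well, preincubated 5 h at 37 C/5% CO2, then given 23 nL compound in DMSO. Nonlytic luminescence from viable cells was read at 0, 8, 16, 24, 32 and 40 h.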

A short description of test [15]: A CellTox Green Cytotoxicity Assay to monitor cytotoxicity in HEK293 cells - 24 hour (AID 1224875). Note: nearly all actives have a fitted effect of over 45% in size. The procedure, abridged:
as §3

A short description of test [16]: A CellTox Green Cytotoxicity Assay to monitor cytotoxicity in HepG2 cells - 16 hour (AID 1224876). Note: nearly all actives have a fitted effect of over 45% in size. In outline:
(§6)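 HepG2 cells were seeded together with the CellTox Green dye at 600 cells/well, left 5 h at 37 C/5% CO2, then given compounds in DMSO. Fluorescence from dye bound to dead-cell DNA was read repeatedly over 40 h of treatment at 37 C.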

The nature of test [17]: qHTS RealTime-Glo MT Cell Viability Assay in HepG2 cells - 32 hour (AID 1224877). Note: nearly all actives have a fitted effect of over 55% in size. The procedure, abridged:
as §1

The nature of test [18]: A CellTox Green Cytotoxicity Assay to monitor cytotoxicity in HepG2 cells - 24 hour (AID 1224878). Note: nearly all actives have a fitted effect of over 45% in size. In outline: as §6
Test [19] can be described thus: A CellTox Green Cytotoxicity Assay to monitor cytotoxicity in HepG2 cells - 40 hour (AID 1224879). Note: nearly all actives have a fitted effect of over 40% in size. In outline:
as §6

The nature of test [20]: qHTS RealTime-Glo MT Cell Viability Assay in HEK293 cells - 0 hour (AID 1224880). In outline:
as §5

Where “and” joins values, the source holds several entries; their conditions need not be identical. Identical values can stand only once. Records with an inconclusive call do not appear. Some compounds were tested as several samples or in several runs, with calls that do not always agree. Calls of active or inactive are those of the source. Unless noted, calls come from the whole dose curve; as a rule, active = well fitted curve in the direction sought with a large enough effect in the repeat runs; inconclusive = weak or mixed curves; inactive = no such curve, though single readings can be large; an effect the other way counts as inactive or inconclusive.
% is set by controls: 0 for no effect and ±100 for the full control effect.

`Nc1ccc(Cl)c(Cl)c1`: the Potency entry in test [1], in test [2], in test [4], in [7], in [8] and in test [9] was “inactive” throughout. Besides, the Potency entry in test [10], in test [11], in test [12], in test [13], in [15] and in test [16] was “inactive” each time. The Potency entry in [17], in test [18], in test [19] and in test [20] was “inactive” each time. Besides, the compound was classed as inactive in test [3]. The Potency in test [5] is 21.7 µM (active). Also, the activity change, positive = activation in test [6] is -24.9% (inactive) and -36.3% (inactive). In test [14], the max response was 0.648% (inactive).
Turning to `c1ccc(NNc2ccccc2)cc1`, the Potency entry in test [1], in [2], in test [4], in test [5], in test [7] and in test [8] was “inactive” each time. Also, the Potency entry in test [12], in test [13], in test [16], in test [17], in [18] and in test [19] was “inactive” throughout. Also, in [20], the Potency result is “inactive”. In addition, the activity change, positive = activation in test [6] is 2.54% (inactive) and 6.77% (inactive). For the same compound, the Potency in [11] is 24.5 µM (active). In addition, in [14], the max response is -4.96% (inactive) and -2.46% (inactive).
Regarding `CCCCCCOC(=O)c1ccccc1C(=O)OCCCCCC`, the Potency entry in test [1], in [2], in test [4], in test [7], in [8] and in test [10] was “inactive” each time. The Potency result in test [11], in test [12], in [13], in test [15], in test [16] and in [17] was “inactive” each time. Moreover, the Potency result in [19] and in [20] was “inactive” each time. Moreover, the max response in [14] was -22.3% (inactive).
For the compound `CCCCN(CCCC)N=O`, the Potency entry in [1], in test [2], in test [7], in [8], in [9] and in [10] was “inactive” in each case. The Potency entry in test [11], in test [12], in test [13], in [15], in [16] and in [17] was “inactive” throughout. Further, the Potency entry in test [19] and in test [20] was “inactive” in each case. Moreover, the outcome in test [3] was inactive. Moreover, the max response in [14] was -0.0622% (inactive) and 14.1% (inactive).
Consider `O=[N+]([O-])c1c(Cl)c(Cl)c(Cl)c(Cl)c1Cl`, for which the Potency entry in [1], in test [2], in [7], in [8], in test [9] and in test [12] was “inactive” each time. Further, the Potency entry in [13], in [15], in [16], in [17], in [18] and in test [19] was “inactive” throughout. Moreover, in test [20], the Potency result was “inactive”. The call in [3] was inactive. The Potency in [11] was 21.8 µM (active) and inactive. For the same compound, the max response in [14] was 2.95% (inactive) and 16.6% (inactive).
In the case of `CC(C)Oc1cc(-n2nc(C(C)(C)C)oc2=O)c(Cl)cc1Cl`, the Potency result in [1], in [2], in test [7], in test [10], in test [13] and in [16] was “inactive” each time. In addition, the Potency entry in test [17], in [19] and in test [20] was “inactive” each time. Besides, in [3], the call was inactive. Also, the Potency in [8] is 34.7 µM (active); in test [11], 682 nM (active) and inactive; in test [14] it was 34.7 µM (active).
Take `CC(C)N(C(=O)SCC(Cl)=C(Cl)Cl)C(C)C`: the Potency entry in [1], in [2], in [4], in test [7], in test [8] and in test [9] was “inactive” throughout. Also, the Potency entry in test [11], in test [12], in [13], in test [15], in test [16] and in [17] was “inactive” each time. Moreover, the Potency result in [18], in test [19] and in [20] was “inactive” throughout. Also, the max response in [14] is -12% (inactive) and 19.1% (inactive).
